# This is a sample that favours compounds with a hit; in the whole collection about 22% have one here.
# Pf growth 96h = P. falciparum growth inhibition at 96 hour, primary screen for plastid delayed-death inhibitors. P. falciparum luciferase reporter growth, 96 h. Potency, µM (series often up to 28.7 µM), without a hit: at the highest dose activity change, negative = inhibition, actives largely listed as inhibitors. hit rate 6.9% among 320,000; note: potency is the fitted concentration of half-maximal effect; % is set by controls: 0 for no effect and ±100 for the full control effect
#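 Readout is luminescence from an integrated firefly luciferase in P. falciparum. Red cells, 2% hematocrit and 0.05% parasitemia final, were cultured with compound through two parasite generations (96 hours) at 37 C, 5% CO2.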
# LmPK inhibitor = LmPK (Leishmania mexicana) enzyme inhibition; Q27686; Potency, µM (doses to about 57.5 µM), for inactives: at the highest dose activity change, negative = inhibition, actives largely listed as inhibitors; hit rate 0.37% among 290,000; purified LmPK, Kinase-Glo ATP luminescence, 1 h; note: potency is the fitted concentration of half-maximal effect; % is set by controls: 0 for no effect and ±100 for the full control effect
# Target sequence (Q27686 whole entry, looked up): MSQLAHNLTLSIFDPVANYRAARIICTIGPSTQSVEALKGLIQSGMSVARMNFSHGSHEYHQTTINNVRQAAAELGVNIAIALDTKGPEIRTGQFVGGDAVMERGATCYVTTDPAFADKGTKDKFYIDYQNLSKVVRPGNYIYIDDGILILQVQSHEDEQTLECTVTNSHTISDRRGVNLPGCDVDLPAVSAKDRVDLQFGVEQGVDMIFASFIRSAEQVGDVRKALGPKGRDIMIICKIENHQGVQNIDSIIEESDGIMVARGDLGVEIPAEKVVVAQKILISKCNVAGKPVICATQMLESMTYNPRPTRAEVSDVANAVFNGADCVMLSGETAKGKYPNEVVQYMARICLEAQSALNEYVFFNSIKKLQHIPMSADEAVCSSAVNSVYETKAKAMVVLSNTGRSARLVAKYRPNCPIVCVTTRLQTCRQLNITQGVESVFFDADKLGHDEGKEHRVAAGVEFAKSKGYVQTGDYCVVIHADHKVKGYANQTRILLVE
#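 Purified LmPK (0.1 nM) converted ADP (0.1 mM) to ATP with PEP (0.5 mM) in imidazole buffer pH 7.2 with KCl and MgCl2, 1 h at room temperature. ATP was read by Kinase-Glo luminescence; data normalized to uninhibited and no-enzyme controls.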
# Cycloheximide cs = affects cycloheximide protein synthesis inhibition readout, counter-screen; AID 2314; hit rate 12% among 300,000; max response, %; cell reporter, cycloheximide protein synthesis inhibition counterscreen; in the data active = max response mostly above about 13%, no sharp cut-off; inactive = mostly below about 14%; note: read at 38.3 µM for the half of the compounds with a filed dose; 0% is about no effect
# Shiga toxin inh = Shiga toxin inhibition. Vero cells, Shiga toxin protein synthesis inhibition reporter. inhibition, % at 38.7 µM. hit rate 9.2% among 290,000. AID 2315; in the data active = inhibition mostly above about 28%, no sharp cut-off; inactive = mostly below about 43%; note: 0% is about no effect
# Pf growth 48h = P. falciparum growth inhibition at 48 hours (one generation); P. falciparum luciferase growth in erythrocytes, 48 h; Potency, µM (doses to about 28.7 µM), for inactives: top-dose activity change, negative = inhibition, actives largely listed as inhibitors; hit rate 5.9% among 310,000; AID 504832; note: potency is the fitted concentration of half-maximal effect; % is set by controls: 0 for no effect and ±100 for the full control effect
#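 A one-generation exposure of luciferase-tagged malaria parasites in RPMI 1640/Albumax erythrocyte culture, 37 C and 5% CO2. Inhibition is inferred from decreased luminescence after adding detection reagent.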
# Numbers without * were called inactive; i = inactive; ? = inconclusive; . = not tested or not shown; [ ] = dose if it differs, or a comment. Unless noted, calls come from the whole dose curve; as a rule, active = well fitted inhibition curve with a large enough effect; inconclusive = small, poorly fitted or top-dose-only effect, or another doubt; inactive = no such curve, though single readings can be large or run the other way.
SMILES,Pf growth 96h,LmPK inhibitor,Cycloheximide cs,Shiga toxin inh,Pf growth 48h
Cc1c(OCC(=O)NCc2ccccn2)ccc2c3c(c(=O)oc12)CCCC3,?,14%,-4,-1,?
O=C(Cc1ccccc1)Nc1ccccc1N1CCN(c2ccccc2)CC1,.,-7%,1,-7,9.3µM*
CCC(Cc1ccccc1)NC(=O)CCc1ccccc1 (stereo not drawn),?,4%,10,-4,1%
CC(=O)c1cccc(NC(=S)NC(=O)c2cncc(Br)c2)c1,0%,-6%,20*,31,57%
O=C(c1cc(-c2ccc(Cl)cc2Cl)on1)N1CCOCC1,-13%,-16%,25*,59,169%
Cc1ccc(-c2c3c(nc4sc(C(N)=O)c(N)c24)CCC3)cc1,?,0%,29*,95,29%
Cc1nnc(SCC(=O)Nc2sc3c(c2C#N)CCCCC3)n1N,.,-2%,20*,51*,29%
O=S(=O)(NCc1nc(-c2ccccc2)no1)c1ccc(F)cc1,-28%,-1%,-1,13,11%
Cc1sc2nc[nH]c(=S)c2c1-c1ccccc1,?,-6%,-6,19,7%
COc1cccc(N(C(=O)c2csnn2)C(C(=O)NC2CCCC2)c2ccccc2)c1 (stereo not drawn),28%,1%,-6,-8,?
CCOC(=O)C1CCN(C(=O)Nc2ccc(Cl)cc2Cl)CC1,7%,-6%,-5,-16,4%
C/C(=N\NC(=O)c1cc(-c2ccc(C)s2)[nH]n1)c1ccco1,87%,-4%,39*,66*,76%
CC(CSc1nc2ccccc2s1)Cn1c(N2CCCC2)nc2c1c(=O)[nH]c(=O)n2C (stereo not drawn),10µM*,7%,-1,-5,12µM*
O=C(O)c1ccccc1N/N=C\c1ccnc2ccccc12,186%,-17%,28*,43,181%
O=C(Nc1ccccc1N1CCCC1)C1CCN(C(=O)c2ccc(F)cc2)CC1,2%,.,.,.,?
COc1ccc(C(=O)CC(=O)C(=O)Nc2cccc(F)c2)cc1,?,1%,19*,50*,.
CCOc1ccc(NC(=O)CCC(=O)N/N=C2\CCCc3ccccc32)cc1,-11%,-2%,13,-4,2%
O=S1(=O)CC2NC(=S)N(c3cccc(Br)c3)C2C1 (stereo not drawn),18%,-7%,1,16,9%
CCCSc1ccc([C@@H]2[C@@H]3C(=O)N(C)C(=O)[C@@H]3[C@]3(C(=O)OC)CCCN23)cc1OC,8.3µM*,.,.,.,12µM*
CC(C(=O)Nc1ccc(F)c(F)c1F)N(C)CC(=O)Nc1ccccc1Br (stereo not drawn),11%,0%,-4,-10,-11%
O=C(c1cccc(Cl)c1)N1CCN(c2ncnc3c2cnn3-c2ccccc2)CC1,9%,3%,-4,-3,?
Cc1cc(OCCCC(=O)N2CCCCC2)cc(C)c1Cl,-9%,2%,13*,32*,23%
Cc1cccc(-n2c(=O)c3ccccc3n3c(=S)[nH]nc23)c1C,15%,-4%,-8,11,-1%
COc1ccc(CCNC(=O)Cc2c(Cl)cccc2Cl)cc1,23%,-2%,2,37,-16%
Cc1ccc(OCCCC(=O)N2CCOCC2)cc1,6%,-2%,0,65,45%
SMILES,Pf growth 96h,LmPK inhibitor,Cycloheximide cs,Shiga toxin inh,Pf growth 48h
COc1ccc(CCn2c(C)cc3c(c2=O)C(c2ccc4c(c2)OCO4)C(C#N)=C(N)O3)cc1OC (stereo not drawn),.,3%,-3,-17,8.3µM*
COc1ccc(-c2oc3ccc(N4CCOCC4)cc3c2/C=C/c2ccc(OC)c(OC)c2)cc1,12µM*,-2%,12*,30*,?
C[C@H]1CN=C(N(C)C)N1CC1CCC(C(C)(C)C)CC1 (stereo partly drawn),?,.,.,.,7.4µM*
Cc1ccc(NC(=O)c2cncc(Br)c2)c(O)c1,?,-3%,35*,66*,-28%
CCCNCc1cc(Br)ccc1OCC(=O)NCCc1ccccc1,12µM*,2%,-6,-8,13µM*
N#Cc1ccc(C(=O)Nc2nc(SCc3ccc(Cl)cc3)n[nH]2)cc1,-10%,-2%,3,-4,11%
CCc1noc(C)c1C(=O)N1CCSC1=Nc1cccc(Cl)c1C,2.9µM*,-5%,0,23,?
Cc1cnc(NC(=O)Nc2ccccc2)c(C)n1,-2%,-1%,-3,4,.
O=C(Nc1cc(S(=O)(=O)N2CCOCC2)ccc1N1CCCC1)c1cccnc1Cl,16%,-2%,4,15,1%
CSc1ccc(C(=O)C2CCCN(S(=O)(=O)c3c(C)noc3C)C2)cc1 (stereo not drawn),6%,-3%,-4,2,-19%
Cc1onc(-c2ccccc2)c1C(=O)N/N=C/c1cc(Br)c(Br)o1,13µM*,1%,-4,-4,?
COC(=O)c1ccccc1NC(=O)c1cc(-c2cccs2)on1,-7%,3%,-2,-12,8%
O=[N+]([O-])c1ccc2oc(-c3ccccc3)nc2c1,1%,1%,35*,69*,237%
COC(=O)[C@@H](Cc1c[nH]c2ccccc12)NC(=O)c1ccc2c(c1)OCO2,i,-18%,10,28,268%
O=C(Nc1cccnc1)c1ccc(Cl)c(S(=O)(=O)N2CCCC2)c1,24%,5%,11,14,?
CC(Oc1ccc2ccc(=O)oc2c1)C(=O)NC1CC(C)(C)NC(C)(C)C1 (stereo not drawn),31%,2%,8,3,37%
CN1CCN(S(=O)(=O)c2cccc(C(=O)NCCC3=CCCCC3)c2)CC1,9%,.,.,.,-20%
O=C(NNc1nc(-c2ccc(Cl)cc2)cs1)c1ccco1,?,1%,39*,41*,12µM*
COc1cc(OC)cc(C(=O)Nc2ccc(CN3CCCCC3)cc2)c1,53%,4%,-2,11,?
Cc1cc(C)c2cc(CN(Cc3cccnc3)C(=O)c3ccc(F)cc3)c(Cl)nc2c1,?,0%,-2,-13,1.5µM*
Cc1ccc2nc(-c3cccnc3)cc(C(=O)N3CCN(c4ccc([N+](=O)[O-])cc4)CC3)c2c1,-32%,2%,-3,-21,10µM*
CCCSc1nnc(CNC(=O)C23CC4CC(CC(C4)C2)C3)n1Cc1ccccc1,?,8%,-5,-9,13µM*
Cc1cccc(/N=C/c2c(O)[nH]c3ccccc23)n1,?,-22%,46*,92*,116%
Cc1cc(OCc2cc(C(=O)N3CCN(C)C(=O)[C@@H]3C)no2)cc(C)c1Cl,?,3%,9,9,?
Cc1cc(C)cc(NC(=O)Cn2nnc(C(=O)NCc3ccc4c(c3)OCO4)c2N)c1,0.1µM*,2%,7,-12,32%
SMILES,Pf growth 96h,LmPK inhibitor,Cycloheximide cs,Shiga toxin inh,Pf growth 48h
COC(=O)c1ccc(CSc2nnc(NC(C)C)s2)o1,?,1%,0,14,-10%
COc1ccccc1NC(=O)NC1(C(=O)N2CCN(C)CC2)CCCCC1,3%,6%,-7,-3,16%
O=C(Cn1cnc2ccccc2c1=O)Nc1ccc2c(c1)OCCO2,-13%,2%,46*,90*,99%
CNc1ccccc1-n1ccc(-c2ccccc2)n1,.,5%,36*,86*,39%
COc1ccc2oc3cc(C)[n+]([O-])c(-c4ccc(C)cc4)c3c2c1,-21%,2%,-2,-9,-20%
COc1ccc(-c2cc(C(F)(F)F)nc(SCC(=O)NCc3ccco3)n2)cc1OC,?,3%,14,-38,?
COc1ccc(C2=CC(c3sccc3C)n3nnnc3N2)cc1 (stereo not drawn),52%,4%,40*,109*,159%
